Experiment [1] has as its target Calcium and integrin-binding protein 1 (Homo sapiens) (UniProt Q99828). Briefly: Validation qHTS for Identification of Calcium Integrin Binding protein 1 (CIB1) Competitor (AID 1508618). Further: on the % scale 0 is the no-effect control and ±100 the full control effect. The method in brief:
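CIB1-GST (1 uM final) in 5 mM HEPES pH 7.4, 125 mM NaCl, 5 mM CaCl2, 0.01% Tween20 was preincubated 15 min at room temperature with compound (up to 114 uM), then FITC-alphaIIb peptide (100 nM) added for 15 min; fluorescence polarization read.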
(In general: qHTS replaces the single test concentration by a dilution series.)

For experiment [2] the target is unchanged. Briefly: Primary qHTS for Identification of Calcium Integrin Binding Protein 1 (CIB1) Competitor (AID 1508620).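 Further: GST tagged CIB1 binding a fluorescein labelled alphaIIb integrin peptide tracer; top concentration of the series differs between compounds; on the % scale 0 is the no-effect control and ±100 the full control effect.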 The essentials: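 CIB1-GST (1 uM final) and compound incubated 15 min at room temperature before adding FITC-alphaIIb peptide tracer (100 nM final). Competition for binding read by fluorescence polarization (ex 480, em 540) after another 15 min at room temperature.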

Experiment [3] in a line: Primary qHTS for small molecule stabilizers of the endoplasmic reticulum resident proteome: Secreted ER Calcium Modulated Protein (SERCaMP) assay (AID 1508630). Further: on the % scale 0 is the no-effect control and ±100 the full control effect. The method in brief: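 The SH-SY5Y reporter protocol was run at 3 concentrations up to 38.3 uM (primary) or 11 concentrations (follow-up): 16 h compound, 100 nM thapsigargin for 4 h, then extracellular luciferase luminescence.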

A short description of experiment [4]: A High-Content qHTS Against Drug Library for the Identification of Small Molecules that Inhibit DYT1 Early Onset Primary Dystonia-Associated Cell Pathology (AID 1645839; calls by dose curve). The essentials: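 High-content imaging quantified EGFP-TorsinA mislocalization in HEK293-derived cells inducibly expressing DYT1 mutant torsinA, after 48 h exposure to compound given together with tetracycline induction. Cell count served as a toxicity channel alongside %pathology.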

In experiment [5] the target is Cytochrome P450 2D6 (Homo sapiens) (UniProt P10635). In words: Cytochrome P450 family 2 subfamily D member 6 (CYP2D6) small molecule antagonists: luciferase biochemical (cell-free) qHTS assay (AID 1645840; active means well fitted curve in the direction sought with a large enough effect in the repeat runs; an effect the other way counts as inactive or inconclusive; further: nearly all actives have a fitted effect of over 55% in size; further: potency means the concentration at half of the fitted maximal effect). The method in brief:
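P450-Glo CYP2D6 system: proluciferin substrate converted by enzyme to luciferin, read by luminescence proportional to activity. Enzyme-substrate mix with compound 10 min at room temperature, then NADPH regeneration 1 h before detection reagent.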

In experiment [6] the target is Cytochrome P450 2C9 (Homo sapiens) (UniProt P11712). In words: Cytochrome P450 family 2 subfamily C member 9 (CYP2C9) small molecule antagonists: luciferase biochemical (cell-free) qHTS assay (AID 1645842; active means well fitted curve in the direction sought with a large enough effect in the repeat runs; an effect the other way counts as inactive or inconclusive; further: nearly all actives have a fitted effect of over 55% in size; further: potency means the concentration at half of the fitted maximal effect). The essentials:
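P450-Glo CYP2C9 system: proluciferin substrate with enzyme in mix containing 0.4% BSA, 10 min at room temperature, then NADPH regeneration solution added and incubated 1 h at 37C. Detection reagent stopped reaction; luminescence read after 20 min as RLU.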

A short description of experiment [7]: Cytotoxicity counterscreen for inhibitors of SARS-CoV-2 cell entry (AID 1645845; calls by dose curve; further: nearly all actives have a fitted effect of over 50% in size). The essentials: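 ATP-content luminescence (ATPLite 1step, 15 min RT) read after 48 h compound exposure of Expi293F cells stably expressing human ACE2; normalized to cells-only wells and media-only wells.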
Background: The purpose of a counterscreen is to sort out artefacts and off-target activity.

Experiment [8] in a line: Primary qHTS to identify inhibitors of SARS-CoV-2 cell entry (AID 1645846; calls by dose curve; further: nearly all actives have a fitted effect of over 45% in size; further: potency means the concentration at half of the fitted maximal effect). The settings on record: activity change, negative = inhibition: at 57.1 µM (top of the series) unless noted. The essentials:
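HEK293 cells stably expressing human ACE2, pre-treated 1 h with compound, then infected with MLV particles pseudotyped with Wuhan-Hu-1 spike (C-terminal 19-aa truncation). Luciferase luminescence after 48 h at 37 °C, normalised to spike PP and bald PP.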

Experiment [9] is described as follows: Primary qHTS for inhibitors of nuclear receptor binding SET domain protein 2 (NSD2) in an isogenic RCH-ACV NSD2 p.E1099K mutant (9B) (AID 1645876). Further: nearly all actives have a fitted effect of over 70% in size. Further: potency means the concentration at half of the fitted maximal effect.
Experiment [10] can be described thus: Counterscreen qHTS for small molecule stabilizers of the endoplasmic reticulum resident proteome: GLuc-NoTag assay (AID 1508627). Further: potency means the concentration at half of the fitted maximal effect.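 On activity change, negative = inhibition: 0% = thapsigargin alone and -100% = DMSO vehicle control.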 The method in brief:
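Counterscreen line: SH-SY5Y-GLuc-NoTag cells, treated with compound 19 hr before a 4 hr, 100 nM thapsigargin calcium depletion. Secreted Gaussia luciferase in the medium was measured by luminescence after coelenterazine was added (0.07x final), with cells unlysed.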

Experiment [11] in a line: Confirmatory qHTS for small molecule stabilizers of the endoplasmic reticulum resident proteome: Secreted ER Calcium Modulated Protein (SERCaMP) assay (AID 1508628). Further: nearly all actives have a fitted effect of over 40% in size. Further: potency means the concentration at half of the fitted maximal effect. The method in brief:
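Reporter secretion upon ER calcium depletion (100 nM thapsigargin, 4 h, 37C) is measured as medium luminescence with coelenterazine, after 16 h compound pretreatment of SH-SY5Y-GLuc-SERCaMP cells; primary at three concentrations up to 38.3 uM, follow-up at 11 (up to 76.6 uM).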

Experiment [12] in a line: Primary qHTS for inhibitors of nuclear receptor binding SET domain protein 2 (NSD2) in an RCH-ACV wild type WT cells (2C) (AID 1645877). Further: nearly all actives have a fitted effect of over 70% in size. Further: potency means the concentration at half of the fitted maximal effect.
Experiment [13] has as its target Cytochrome P450 3A4 (Homo sapiens) (UniProt P08684). Briefly: Cytochrome P450 family 3 subfamily A member 4 (CYP3A4) small molecule antagonists: luciferase qHTS assay (AID 1645841; active means well fitted curve in the direction sought with a large enough effect in the repeat runs; an effect the other way counts as inactive or inconclusive; further: nearly all actives have a fitted effect of over 45% in size). The essentials:
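Luminescent CYP3A4 activity readout: compounds plus enzyme-substrate mix 10 min at room temperature, reaction started with NADPH regenerating system for 1 h, stopped with detection reagent, read after 20 min. Ketoconazole served as control.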

Another experiment deals with Papain (Carica papaya) (UniProt P00784). In words: Primary qHTS assay for inhibitors of the protease papain (AID 1645873).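 Further: papain turnover of Z-FR-AMC read as the AMC fluorescence gain over 10 min; on the % scale 0 is the no-effect control and ±100 the full control effect.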
A short description of experiment [14]: Cell Viability qHTS for small molecule stabilizers of the endoplasmic reticulum resident proteome (AID 1508629). The conditions noted are these: cell viability counter-screen, 100 nM thapsigargin for final 4 h.

The results in this text go back to PubChem BioAssay (NCATS).

Several values for one entry are separate records, joined by “and”; a condition that tells them apart may be missing. Equal values may be shown once. Inconclusive results are not listed. Activity calls are given as the source filed them. Unless noted, the call rests on the fitted dose curve; in most records, active means well fitted curve in the direction sought with a large enough effect; inconclusive means small, poorly fitted or top-dose-only effect, or another doubt; inactive means no such curve, though single readings can be large; an effect the other way counts as inactive or inconclusive.

Chain of Calcium and integrin-binding protein 1 (Homo sapiens) (Q99828 whole entry, looked up): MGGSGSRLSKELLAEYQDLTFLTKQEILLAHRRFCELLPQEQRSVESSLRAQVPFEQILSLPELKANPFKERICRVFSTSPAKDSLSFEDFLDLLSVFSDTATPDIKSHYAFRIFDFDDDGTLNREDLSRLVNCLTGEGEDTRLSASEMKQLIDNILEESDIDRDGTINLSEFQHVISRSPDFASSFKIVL
Chain of Cytochrome P450 2D6 (Homo sapiens) (P10635 whole entry, looked up): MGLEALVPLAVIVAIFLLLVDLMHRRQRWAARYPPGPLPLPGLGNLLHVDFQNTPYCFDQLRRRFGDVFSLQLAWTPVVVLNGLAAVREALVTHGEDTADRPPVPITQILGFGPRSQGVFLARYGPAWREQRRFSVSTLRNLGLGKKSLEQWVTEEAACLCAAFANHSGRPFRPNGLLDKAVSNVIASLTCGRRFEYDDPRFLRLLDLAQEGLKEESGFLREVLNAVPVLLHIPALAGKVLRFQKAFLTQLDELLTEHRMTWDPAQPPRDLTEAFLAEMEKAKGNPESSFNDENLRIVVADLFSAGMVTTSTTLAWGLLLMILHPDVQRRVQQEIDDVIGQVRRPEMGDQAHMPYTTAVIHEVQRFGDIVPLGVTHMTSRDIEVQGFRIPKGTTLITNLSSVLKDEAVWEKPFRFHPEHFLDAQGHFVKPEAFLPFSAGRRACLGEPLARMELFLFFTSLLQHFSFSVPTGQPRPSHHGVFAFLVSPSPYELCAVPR
Chain of Cytochrome P450 2C9 (Homo sapiens) (P11712 whole entry, looked up): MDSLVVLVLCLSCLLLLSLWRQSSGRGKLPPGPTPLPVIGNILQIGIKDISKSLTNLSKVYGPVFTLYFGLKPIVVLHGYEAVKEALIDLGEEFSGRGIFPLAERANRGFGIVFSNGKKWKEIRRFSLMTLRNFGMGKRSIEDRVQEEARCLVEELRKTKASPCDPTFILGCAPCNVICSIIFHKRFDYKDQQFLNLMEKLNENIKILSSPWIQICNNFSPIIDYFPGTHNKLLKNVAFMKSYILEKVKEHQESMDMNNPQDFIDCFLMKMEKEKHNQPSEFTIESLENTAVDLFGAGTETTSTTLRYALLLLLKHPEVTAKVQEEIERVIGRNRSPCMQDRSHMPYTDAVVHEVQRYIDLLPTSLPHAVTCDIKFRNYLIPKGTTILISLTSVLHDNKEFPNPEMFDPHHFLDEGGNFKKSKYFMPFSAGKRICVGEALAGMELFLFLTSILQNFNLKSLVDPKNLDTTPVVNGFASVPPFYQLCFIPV
Chain of Cytochrome P450 3A4 (Homo sapiens) (P08684 whole entry, looked up): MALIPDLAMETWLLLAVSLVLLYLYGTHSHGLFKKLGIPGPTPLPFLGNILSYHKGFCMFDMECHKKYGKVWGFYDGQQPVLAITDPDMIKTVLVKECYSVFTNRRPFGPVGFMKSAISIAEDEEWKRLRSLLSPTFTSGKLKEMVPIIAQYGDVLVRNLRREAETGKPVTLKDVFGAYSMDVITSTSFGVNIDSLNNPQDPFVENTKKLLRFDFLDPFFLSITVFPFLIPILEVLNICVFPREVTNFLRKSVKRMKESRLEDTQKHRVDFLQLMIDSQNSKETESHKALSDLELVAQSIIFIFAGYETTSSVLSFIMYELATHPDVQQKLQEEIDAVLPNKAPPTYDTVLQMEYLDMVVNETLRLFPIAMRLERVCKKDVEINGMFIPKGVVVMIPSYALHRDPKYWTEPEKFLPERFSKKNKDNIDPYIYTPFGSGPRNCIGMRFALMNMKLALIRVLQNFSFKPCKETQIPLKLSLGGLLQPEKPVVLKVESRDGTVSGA
Chain of Papain (Carica papaya) (P00784 whole entry, looked up): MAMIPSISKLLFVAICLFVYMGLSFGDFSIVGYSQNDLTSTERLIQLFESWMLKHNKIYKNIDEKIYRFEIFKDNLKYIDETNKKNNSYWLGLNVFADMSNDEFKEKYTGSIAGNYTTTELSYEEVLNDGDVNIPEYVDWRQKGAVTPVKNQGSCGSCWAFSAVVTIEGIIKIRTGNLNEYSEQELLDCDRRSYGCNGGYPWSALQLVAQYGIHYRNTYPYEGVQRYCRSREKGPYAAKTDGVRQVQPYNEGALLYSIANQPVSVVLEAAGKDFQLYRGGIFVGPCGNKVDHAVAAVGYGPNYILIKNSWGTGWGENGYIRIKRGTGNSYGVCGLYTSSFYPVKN

With `O=C(O)c1nn(Cc2ccc(Cl)cc2Cl)c2ccccc12`, the outcome in experiment [1], in [3] and in experiment [4] was inactive. For the same compound, the Potency result in experiment [2], in experiment [5], in experiment [6], in experiment [7] and in experiment [9] was “inactive” throughout. Also, the activity change, negative = inhibition in [8] is -33.8%.

For `C[C@@H]1C[C@@H]([C@H](O)CC2CC(=O)NC(=O)C2)C(=O)[C@@H](C)C1`, the Potency entry in experiment [2] is “inactive”. For the same compound, the Potency is 1.58 µM (active) and 1.12 µM (active) in experiment [10]; 0.224 µM (active) in [11]; 2.51 µM (active) in [8]; 211 nM (active) and 296 nM (active) in [9]; 188 nM (active) and 296 nM (active) in experiment [12].

As to `O=C(NC(=O)c1c(F)cccc1F)Nc1cc(Cl)c(OC(F)(F)C(F)C(F)(F)F)cc1Cl` (centres undefined), the Potency entry in experiment [2], in experiment [5] and in [7] was “inactive” in each case. The outcome in [3] and in experiment [4] was inactive. Further, the Potency in experiment [6] was 19.5 µM (active).

`CCCN(CCC)CCc1c[nH]c2ccccc12`: the Potency result in [2], in experiment [13] and in [6] was “inactive” each time. The outcome in experiment [3] and in experiment [4] was inactive. Moreover, the Potency in experiment [5] was 0.394 µM (active).

For `NC1(c2ccccc2)CCCCC1`, the Potency result in [2], in [10] and in [6] was “inactive” throughout. In addition, the Potency in experiment [11] was 56.2 µM (active); in [5] it was 28 µM (active); in [9] it was 17.1 µM (active). Besides, the compound was classed as inactive in experiment [4].

In the case of `Oc1ccc2[nH]cc(CCCCN3CC=C(c4ccccc4)CC3)c2c1`, the Potency entry in [2] and in experiment [10] was “inactive” each time. For the same compound, the Potency in experiment [11] is 12.6 µM (active); in experiment [5], 0.195 µM (active); in experiment [9] it was 7.5 µM (active); in experiment [12], 7.5 µM (active).

In the case of `ClCCCN1CCN(c2cccc(Cl)c2)CC1`, the Potency result in experiment [2], in experiment [13] and in experiment [9] was “inactive” each time. Moreover, the result in experiment [3] and in experiment [4] was inactive. The Potency in experiment [5] was 1.1 µM (active).

On to `CC(CC(C(N)=O)(c1ccccc1)c1ccccc1)N(C)C` (centres undefined), for which the Potency result in [2], in experiment [6], in experiment [7], in experiment [9] and in experiment [12] was “inactive” each time. Further, the result in [3] and in experiment [4] was inactive. Also, the Potency in experiment [5] is 7.76 µM (active). Also, the activity change, negative = inhibition in experiment [8] is -7.18%.

`CC(C)=C[C@@H]1[C@@H](C(=O)OCc2coc(Cc3ccccc3)c2)C1(C)C`: the Potency entry in experiment [2] and in experiment [5] was “inactive” throughout. For the same compound, the result in [3] and in [4] was inactive. The Potency in experiment [6] is 7.76 µM (active).

On to `NC(=O)CN1CCCC1=O`, for which the result (in experiment [1]; in experiment [3]; in [4]; in the experiment with Papain (Carica papaya)) was inactive. The Potency entry in experiment [2], in [5], in experiment [6], in experiment [8] and in experiment [9] was “inactive” each time.

As for `c1cc2c(c(N3CCNCC3)c1)OCCO2`, the Potency result in experiment [2], in [10], in experiment [11], in [5] and in experiment [6] was “inactive” in each case. The max response in [14] is 5.26% (inactive). Moreover, in experiment [4], the result was inactive.

As for `COc1ccc2[nH]cc(CCN(C(C)C)C(C)C)c2c1`, the Potency result in experiment [2] and in [6] was “inactive” throughout. The outcome in [3] and in experiment [4] was inactive. For the same compound, in experiment [5], the Potency was 3.25 µM (active).

Consider `CCCC(C)C1(CC)C(=O)N=C(S)NC1=O` (centres undefined), for which the Potency result in experiment [2] and in [5] was “inactive” in each case. The outcome in [3] and in [4] was inactive. Further, the Potency in experiment [6] was 15.5 µM (active).

Regarding `O=C1NCN(c2ccccc2)C12CCN(CCCOc1ccc(F)cc1)CC2`, the Potency entry in experiment [2] and in [6] was “inactive” each time. The Potency was 8.91 µM (active) in experiment [10]; 2.51 µM (active) and 3.16 µM (active) in experiment [11]; 0.347 µM (active) in experiment [5]; 6.68 µM (active) in experiment [9]; 7.5 µM (active) in [12]. In addition, the max response in [14] is -6.39% (inactive).
